The target in assay [1] is Serine/threonine-protein kinase pim-2 (Homo sapiens) (UniProt Q9P1W9). The following applies: at 1 µM.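 Further: each value is a mean of the inhibition measurements against the kinase.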
In assay [2] the target is Serine/threonine-protein kinase pim-3 (Homo sapiens) (UniProt Q86V86). The following applies: at 0.1 µM.
The target is the same in assay [3]. The following applies: at 1 µM.
The target in assay [4] is T1, MAP kinase-activated protein kinase 5 (Homo sapiens) (UniProt Q8IW41).
T1 sequence (whole entry): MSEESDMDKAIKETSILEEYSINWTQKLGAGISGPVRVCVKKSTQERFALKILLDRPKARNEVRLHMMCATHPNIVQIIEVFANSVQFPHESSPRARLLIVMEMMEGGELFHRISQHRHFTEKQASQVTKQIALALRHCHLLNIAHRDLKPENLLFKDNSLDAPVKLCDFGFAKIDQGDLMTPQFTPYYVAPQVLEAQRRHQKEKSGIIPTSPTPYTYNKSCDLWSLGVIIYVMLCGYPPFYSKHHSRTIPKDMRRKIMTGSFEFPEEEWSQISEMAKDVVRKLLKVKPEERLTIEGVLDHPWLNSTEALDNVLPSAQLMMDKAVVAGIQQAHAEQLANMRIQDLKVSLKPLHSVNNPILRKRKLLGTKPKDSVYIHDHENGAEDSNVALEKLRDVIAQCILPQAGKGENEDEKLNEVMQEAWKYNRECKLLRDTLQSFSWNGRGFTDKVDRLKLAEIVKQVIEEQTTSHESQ
To be noted: at 0.1 µM.

Assay [5] deals with T1, MAP kinase-activated protein kinase 5 (Homo sapiens). The following applies: at 1 µM.
Assay [6] deals with Serine/threonine-protein kinase SIK1 (Homo sapiens) (UniProt P57059). The following applies: at 0.1 µM.
The target is the same in assay [7]. To be noted: at 1 µM.
In assay [8] the target is Serine/threonine-protein kinase SIK2 (Homo sapiens) (UniProt Q9H0K1). The following applies: at 0.1 µM.
Assay [9] shares this target. The following applies: at 1 µM.
Assay [10] addresses T2, Serine/threonine-protein kinase TBK1 (Homo sapiens) (UniProt Q9UHD2).
T2 sequence (whole entry): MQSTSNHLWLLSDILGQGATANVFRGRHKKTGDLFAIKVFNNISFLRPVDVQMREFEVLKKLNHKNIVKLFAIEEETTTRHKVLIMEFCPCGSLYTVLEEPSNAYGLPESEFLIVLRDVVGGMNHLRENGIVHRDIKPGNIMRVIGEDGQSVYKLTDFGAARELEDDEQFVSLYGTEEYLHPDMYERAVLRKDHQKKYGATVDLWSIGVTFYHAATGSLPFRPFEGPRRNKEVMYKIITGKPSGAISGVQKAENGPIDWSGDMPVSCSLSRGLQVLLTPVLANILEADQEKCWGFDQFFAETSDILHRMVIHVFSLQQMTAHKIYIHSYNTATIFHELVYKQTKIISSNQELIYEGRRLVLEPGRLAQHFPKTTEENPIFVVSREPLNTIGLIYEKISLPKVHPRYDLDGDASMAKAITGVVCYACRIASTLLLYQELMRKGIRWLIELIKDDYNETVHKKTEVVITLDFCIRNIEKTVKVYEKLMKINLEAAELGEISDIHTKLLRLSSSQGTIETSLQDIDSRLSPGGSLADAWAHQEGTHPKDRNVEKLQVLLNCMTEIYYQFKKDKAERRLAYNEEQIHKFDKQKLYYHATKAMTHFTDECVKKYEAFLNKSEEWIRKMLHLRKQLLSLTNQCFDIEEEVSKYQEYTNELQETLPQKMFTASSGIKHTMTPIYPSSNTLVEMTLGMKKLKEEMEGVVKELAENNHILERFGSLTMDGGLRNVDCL
The following applies: at 0.1 µM.

Assay [11] addresses T2, Serine/threonine-protein kinase TBK1 (Homo sapiens). The following applies: at 1 µM.
Assay [12] addresses T3, Testis-specific serine/threonine-protein kinase 1 (Homo sapiens) (UniProt Q9BXA7).
T3 sequence (whole entry): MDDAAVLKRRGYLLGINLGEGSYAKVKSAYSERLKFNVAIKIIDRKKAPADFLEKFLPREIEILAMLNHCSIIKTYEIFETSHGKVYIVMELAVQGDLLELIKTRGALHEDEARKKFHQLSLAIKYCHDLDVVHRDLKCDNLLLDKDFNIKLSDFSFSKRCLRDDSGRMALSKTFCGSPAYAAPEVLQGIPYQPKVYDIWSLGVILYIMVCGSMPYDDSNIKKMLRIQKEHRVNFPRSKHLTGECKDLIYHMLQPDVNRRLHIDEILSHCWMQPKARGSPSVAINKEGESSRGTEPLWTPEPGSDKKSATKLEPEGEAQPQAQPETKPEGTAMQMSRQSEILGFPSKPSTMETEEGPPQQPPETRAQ
The following applies: at 0.1 µM.

In assay [13] the target is T3, Testis-specific serine/threonine-protein kinase 1 (Homo sapiens). To be noted: at 1 µM.
For assay [14], the target named is T4, Testis-specific serine/threonine-protein kinase 2 (Homo sapiens) (UniProt Q96PF2).
T4 sequence (whole entry): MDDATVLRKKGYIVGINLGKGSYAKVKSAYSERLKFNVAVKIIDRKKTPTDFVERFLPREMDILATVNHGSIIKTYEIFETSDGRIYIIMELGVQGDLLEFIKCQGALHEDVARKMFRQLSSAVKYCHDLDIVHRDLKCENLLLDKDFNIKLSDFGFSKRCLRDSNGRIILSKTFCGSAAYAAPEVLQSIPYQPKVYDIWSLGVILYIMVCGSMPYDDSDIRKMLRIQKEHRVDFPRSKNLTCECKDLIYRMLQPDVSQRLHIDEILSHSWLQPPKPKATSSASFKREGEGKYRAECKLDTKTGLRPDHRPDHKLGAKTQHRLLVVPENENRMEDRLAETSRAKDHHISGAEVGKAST
To be noted: at 0.1 µM.

Assay [15] concerns the target T4, Testis-specific serine/threonine-protein kinase 2 (Homo sapiens). To be noted: at 1 µM.
For assay [16], the target named is Casein kinase I isoform alpha (Homo sapiens) (UniProt P48729). The following applies: at 0.1 µM.
Assay [17] shares this target. The following applies: at 1 µM.
The target in assay [18] is Casein kinase I isoform gamma-1 (Homo sapiens) (UniProt Q9HCP0). To be noted: at 0.1 µM.
Assay [19] shares this target. The following applies: at 1 µM.
In assay [20] the target is Casein kinase I isoform gamma-2 (Homo sapiens) (UniProt P78368). The following applies: at 0.1 µM.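 Further: values are mean inhibition figures reported as part of the GSK PKIS dataset.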

The inhibition is the change of the read-out against control, counted positive when it falls.

Chain of Serine/threonine-protein kinase SIK1 (Homo sapiens) (P57059 whole entry): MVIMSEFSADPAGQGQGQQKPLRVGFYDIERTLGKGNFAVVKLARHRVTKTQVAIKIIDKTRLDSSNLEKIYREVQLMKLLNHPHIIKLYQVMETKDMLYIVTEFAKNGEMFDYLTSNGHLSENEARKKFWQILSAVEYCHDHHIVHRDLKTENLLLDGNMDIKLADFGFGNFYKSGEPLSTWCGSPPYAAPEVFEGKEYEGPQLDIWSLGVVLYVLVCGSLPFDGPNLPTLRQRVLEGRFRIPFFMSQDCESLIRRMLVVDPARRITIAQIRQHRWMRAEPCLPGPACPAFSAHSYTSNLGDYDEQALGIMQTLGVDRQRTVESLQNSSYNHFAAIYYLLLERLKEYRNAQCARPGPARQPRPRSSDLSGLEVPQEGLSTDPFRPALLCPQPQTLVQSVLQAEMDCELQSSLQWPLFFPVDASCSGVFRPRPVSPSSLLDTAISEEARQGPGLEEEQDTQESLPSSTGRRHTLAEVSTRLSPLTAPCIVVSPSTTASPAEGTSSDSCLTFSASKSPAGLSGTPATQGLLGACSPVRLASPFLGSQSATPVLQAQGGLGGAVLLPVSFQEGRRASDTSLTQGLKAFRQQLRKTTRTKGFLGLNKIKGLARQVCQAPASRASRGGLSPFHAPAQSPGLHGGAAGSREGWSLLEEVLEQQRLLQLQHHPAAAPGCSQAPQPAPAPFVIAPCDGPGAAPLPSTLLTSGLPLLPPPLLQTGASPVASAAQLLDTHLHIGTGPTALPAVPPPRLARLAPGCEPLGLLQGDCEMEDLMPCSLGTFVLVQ
Chain of Serine/threonine-protein kinase SIK2 (Homo sapiens) (Q9H0K1 whole entry, looked up): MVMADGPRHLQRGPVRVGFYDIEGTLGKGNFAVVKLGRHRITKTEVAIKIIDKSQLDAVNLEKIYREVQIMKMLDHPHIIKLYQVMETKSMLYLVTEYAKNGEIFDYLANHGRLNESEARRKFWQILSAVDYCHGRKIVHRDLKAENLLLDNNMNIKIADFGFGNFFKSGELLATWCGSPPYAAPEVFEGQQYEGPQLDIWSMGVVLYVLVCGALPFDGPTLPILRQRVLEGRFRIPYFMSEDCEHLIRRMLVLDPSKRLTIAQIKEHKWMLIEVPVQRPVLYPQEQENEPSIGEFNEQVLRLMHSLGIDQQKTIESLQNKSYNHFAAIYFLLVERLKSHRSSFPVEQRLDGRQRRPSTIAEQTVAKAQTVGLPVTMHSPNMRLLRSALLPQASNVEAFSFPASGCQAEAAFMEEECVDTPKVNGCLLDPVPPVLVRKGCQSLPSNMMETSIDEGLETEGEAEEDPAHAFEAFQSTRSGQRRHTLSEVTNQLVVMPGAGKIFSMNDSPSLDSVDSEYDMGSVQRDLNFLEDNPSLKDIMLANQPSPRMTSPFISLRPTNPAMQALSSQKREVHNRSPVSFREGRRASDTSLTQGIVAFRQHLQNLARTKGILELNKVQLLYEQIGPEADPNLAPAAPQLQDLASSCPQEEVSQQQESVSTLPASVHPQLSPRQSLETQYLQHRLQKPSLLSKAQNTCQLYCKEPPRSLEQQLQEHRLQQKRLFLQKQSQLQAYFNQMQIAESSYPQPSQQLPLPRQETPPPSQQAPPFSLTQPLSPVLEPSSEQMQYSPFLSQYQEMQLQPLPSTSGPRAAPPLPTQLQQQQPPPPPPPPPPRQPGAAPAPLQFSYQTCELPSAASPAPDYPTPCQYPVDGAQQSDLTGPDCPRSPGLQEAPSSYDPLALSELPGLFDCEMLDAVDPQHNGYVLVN
Chain of Casein kinase I isoform gamma-1 (Homo sapiens) (Q9HCP0 whole entry, looked up, canonical isoform): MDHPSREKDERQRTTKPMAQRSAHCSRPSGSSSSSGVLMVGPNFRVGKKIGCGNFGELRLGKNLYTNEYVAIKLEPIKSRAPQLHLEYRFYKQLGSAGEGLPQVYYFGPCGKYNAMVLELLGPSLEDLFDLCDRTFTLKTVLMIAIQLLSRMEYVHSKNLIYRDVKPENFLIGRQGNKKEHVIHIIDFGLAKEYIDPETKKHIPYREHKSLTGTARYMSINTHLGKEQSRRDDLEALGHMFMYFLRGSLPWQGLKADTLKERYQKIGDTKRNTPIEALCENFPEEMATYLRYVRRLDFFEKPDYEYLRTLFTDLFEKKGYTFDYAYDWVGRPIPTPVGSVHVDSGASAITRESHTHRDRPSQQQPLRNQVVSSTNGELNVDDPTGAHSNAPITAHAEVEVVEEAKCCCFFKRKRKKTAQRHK
Chain of Casein kinase I isoform gamma-2 (Homo sapiens) (P78368 whole entry, looked up, canonical isoform): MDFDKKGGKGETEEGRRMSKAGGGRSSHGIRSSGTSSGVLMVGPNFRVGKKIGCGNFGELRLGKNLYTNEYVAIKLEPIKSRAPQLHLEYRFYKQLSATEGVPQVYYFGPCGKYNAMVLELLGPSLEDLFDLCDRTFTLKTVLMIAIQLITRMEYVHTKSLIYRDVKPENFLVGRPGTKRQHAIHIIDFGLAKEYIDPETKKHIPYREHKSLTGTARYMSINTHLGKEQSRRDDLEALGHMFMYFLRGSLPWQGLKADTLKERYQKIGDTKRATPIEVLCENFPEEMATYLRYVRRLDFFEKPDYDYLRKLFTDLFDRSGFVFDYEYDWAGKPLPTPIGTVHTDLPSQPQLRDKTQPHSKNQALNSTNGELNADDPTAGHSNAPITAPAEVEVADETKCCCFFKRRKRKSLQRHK
Chain of Casein kinase I isoform alpha (Homo sapiens) (P48729 2-337 limits assumed): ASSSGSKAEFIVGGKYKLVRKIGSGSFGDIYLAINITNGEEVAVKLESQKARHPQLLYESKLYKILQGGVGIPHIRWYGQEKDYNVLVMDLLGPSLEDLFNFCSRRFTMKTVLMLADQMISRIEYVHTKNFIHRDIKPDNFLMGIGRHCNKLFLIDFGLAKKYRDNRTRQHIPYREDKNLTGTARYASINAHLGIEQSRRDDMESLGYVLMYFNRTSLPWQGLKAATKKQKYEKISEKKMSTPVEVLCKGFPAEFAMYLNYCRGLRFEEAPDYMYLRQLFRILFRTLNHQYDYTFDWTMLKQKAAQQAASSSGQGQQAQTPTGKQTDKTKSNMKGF
Chain of Serine/threonine-protein kinase pim-2 (Homo sapiens) (Q9P1W9 whole entry, looked up): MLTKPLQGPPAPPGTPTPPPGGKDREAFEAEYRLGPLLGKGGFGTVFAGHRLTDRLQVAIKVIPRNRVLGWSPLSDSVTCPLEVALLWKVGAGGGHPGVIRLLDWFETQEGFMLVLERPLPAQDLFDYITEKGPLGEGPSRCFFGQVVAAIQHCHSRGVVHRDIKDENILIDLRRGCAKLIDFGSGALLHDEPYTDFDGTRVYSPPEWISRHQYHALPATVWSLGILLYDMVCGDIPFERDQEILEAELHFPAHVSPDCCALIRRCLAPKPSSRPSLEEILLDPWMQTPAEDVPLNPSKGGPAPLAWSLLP

In the case of `O=C(Nc1n[nH]c2nc(-c3ccco3)ccc12)C1CC1`, the inhibition is -0.06% in assay [1]; 0.6% in assay [2]; -0.35% in assay [3]; -0.19% in assay [4]; -1.25% in assay [5]; 4.89% in [6]. The inhibition in [7] came to 3.71%; in assay [8], 0.98%; in assay [9] it was 3.32%; in assay [10], 1.19%; in [11], 2.8%; in assay [12], 1.99%. The inhibition in [13] is -0.53%; in assay [14], 0.63%; in assay [15] it was -1.49%; in assay [16], 0.06%; in [17], 3.38%; in assay [18], 0.09%. Besides, the inhibition in assay [19] is 1.22%; in assay [20], -0.26%.

As for `COc1cc2ncn(-c3cc(OCc4ccccc4C(F)(F)F)c(C(C)=O)s3)c2cc1OC`, the inhibition is 0.86% in assay [1]; 0.65% in assay [2]; -0.5% in assay [3]; 1.07% in assay [4]; 0.82% in [5]; -0.57% in [6]. Also, the inhibition is 5.68% in assay [7]; -0.99% in assay [8]; 7.06% in assay [9]; 2.89% in assay [10]; 2.12% in assay [11]; 2.55% in assay [12]. Also, the inhibition in assay [13] was found to be 3.05%; in assay [14], 1.34%; in assay [15], 1.53%; in assay [16], 3.35%; in assay [17], 2.73%; in assay [18] it was 2.77%. In addition, the results for the inhibition in [19] and in assay [20] were 3.34% and 2.24%, respectively.

Consider `Fc1ccc(-c2nc3n(c2-c2ccncc2)CCS3)cc1`, for which the inhibition in [1] was -3.08%; in assay [2] it was -1.3%; in assay [3] it was -1.87%; in assay [4], 1.2%; in assay [5] it was 0.34%; in assay [6] it was 5%. The inhibition in [7] worked out at 13.5%; in [8] it was 1.21%; in assay [9], 7.35%; in assay [10] it was 2.27%; in assay [11] it was 2.87%; in [12] it was 3.08%. For the same compound, the inhibition in [13] is 2.73%; in assay [14] it was 1.01%; in [15], 0.48%; in [16] it was 10.8%; in assay [17], 42.4%; in assay [18], 0.76%. In addition, the inhibition in assay [19] was 5.36%; in [20], -1.13%.

For the compound `CNC(=O)c1cncc(/C=C/c2c(C)cccc2C)c1`, the inhibition in [1] was -3.47%; in assay [2], 1.2%; in assay [3] it was 2.65%; in assay [4], -0.02%; in assay [5] it was -0.41%; in assay [6] it was 26.2%. Besides, the inhibition in [7] is 76%; in assay [8], 7.18%; in assay [9], 27.6%; in assay [10] it was 0.21%; in [11] it was 0.94%; in assay [12], 0.04%. Besides, the inhibition in assay [13] was -1.47%; in assay [14], -0.04%; in [15], -1.42%; in [16] it was 4.35%; in assay [17] it was 2.33%; in assay [18] it was -2.91%. Besides, the results for the inhibition in assay [19] and in [20] were -2.08% and -2.38%, respectively.

For `O=C(Nc1ccc(Oc2ccc3[nH]c(NC(=O)c4ccccc4)nc3c2)cc1)Nc1cc(C(F)(F)F)ccc1F`, the inhibition in assay [1] is -0.13%; in assay [2], 0.85%; in assay [3], -0.27%; in assay [4] it was 0.86%; in [5], 0.98%; in assay [6] it was 5.14%. The inhibition amounted to 9.55% in assay [7]; 6.29% in assay [8]; 6.45% in assay [9]; 0.91% in [10]; 4.56% in assay [11]; 2.04% in assay [12]. In addition, the inhibition in [13] stood at 0.69%; in [14], 1.68%; in [15], 0.74%; in [16], 3.86%; in assay [17], 3.79%; in [18], 2.09%. The values for the inhibition in assay [19] and in [20] were 2.88% and 1.66%, respectively.

As to `O=C1Nc2ccccc2/C1=C/Nc1ccc(-n2cncn2)cc1`, the inhibition is 2.25% in assay [1]; 1.36% in [2]; 4.7% in assay [3]; 1.63% in assay [4]; 4.02% in assay [5]; 5.8% in assay [6]. The inhibition in [7] worked out at 9.8%; in [8] it was 3.09%; in assay [9], 11.6%; in assay [10], 6.41%; in [11], 17.3%; in assay [12] it was 4.37%. For the same compound, the inhibition was 7.35% in assay [13]; 3.01% in assay [14]; 5.54% in assay [15]; 3.79% in assay [16]; 10.3% in [17]; 4.33% in [18]. The inhibition is 7.11% in assay [19] and 3.66% in assay [20].

Take `N#Cc1ccc(Oc2nccc(-c3c(-c4ccc(F)cc4)ncn3C3CCNCC3)n2)cc1`: the inhibition was determined as 0.58% in assay [1]; 0.29% in assay [2]; 0.8% in assay [3]; 1.34% in assay [4]; 1.48% in assay [5]; 5.1% in assay [6]. In addition, the inhibition in assay [7] came to 7.69%; in assay [8] it was 2.82%; in assay [9], 9.93%; in assay [10], 1.69%; in assay [11], 3.03%; in [12], 3.77%. Moreover, the inhibition in assay [13] is 4.18%; in assay [14] it was 1.71%; in [15] it was 4.59%; in [16] it was 4.15%; in assay [17] it was 10.1%; in [18] it was 3.79%. The inhibition was 5.9% in assay [19] and 3.52% in assay [20].

As to `CS(=O)(=O)CCNCc1ccc(-c2ccc3ncnc(Nc4ccc(OCc5ccccc5)c(Br)c4)c3c2)o1`, the inhibition in [1] is -3.1%; in [2] it was -0.66%; in assay [3], -0.32%; in assay [4], 1.32%; in [5], 2.06%; in [6] it was 2.19%. In addition, the inhibition worked out at 8.17% in [7]; 4.6% in assay [8]; 4.18% in [9]; 1.02% in [10]; 1.05% in assay [11]; 2.71% in assay [12]. The inhibition in assay [13] amounted to 2.53%; in assay [14], 1.22%; in assay [15], 1%; in [16], 1.67%; in [17], 0.68%; in assay [18] it was 0.63%. Further, the values for the inhibition in assay [19] and in assay [20] were -0.07% and -0.49%, respectively.

Source of the values: ChEMBL document CHEMBL1961873, “Compounds: GSK PKIS; Assays: Nanosyn kinase panel” (2012).
